Calls of active or inactive are those of the source. Unless noted, how the calls were made is not given here.
How the values were obtained:
[1] = anti-His antibody binders, primary screen, artefact control for SMM control protein annotation, biochemical, small-molecule microarray, 635 nm fluorescence (AID 1128); conditions: anti-His Alexa647 antibody binding, higher = more signal;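 further: score merges feature fluorescence with signal-to-noise for each printed compound spot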
[2] = tested on: Human papillomavirus type 1a E7 protein (residues 1-88); experiment: HPV1a E7 small-molecule binders, primary screen, biochemical, small-molecule microarray, residues 1-88, 635 nm (AID 1129); conditions: small-molecule microarray binding, fluorescence 635 nm; higher = more signal
[3] = molecular target: Focal adhesion kinase 1 (Homo sapiens) (UniProt Q05397); experiment: small-molecule microarray binders of FAK, primary screen, biochemical, 635/667 nm fluorescence, BSA, DTT (AID 1130); conditions: PTK2 binding, 635 nm fluorescence, higher = more signal;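 further: composite of spot emission at 667 nm and signal to noise over triplicate slides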
Sequence of Focal adhesion kinase 1 (Homo sapiens) (Q05397 whole entry, looked up): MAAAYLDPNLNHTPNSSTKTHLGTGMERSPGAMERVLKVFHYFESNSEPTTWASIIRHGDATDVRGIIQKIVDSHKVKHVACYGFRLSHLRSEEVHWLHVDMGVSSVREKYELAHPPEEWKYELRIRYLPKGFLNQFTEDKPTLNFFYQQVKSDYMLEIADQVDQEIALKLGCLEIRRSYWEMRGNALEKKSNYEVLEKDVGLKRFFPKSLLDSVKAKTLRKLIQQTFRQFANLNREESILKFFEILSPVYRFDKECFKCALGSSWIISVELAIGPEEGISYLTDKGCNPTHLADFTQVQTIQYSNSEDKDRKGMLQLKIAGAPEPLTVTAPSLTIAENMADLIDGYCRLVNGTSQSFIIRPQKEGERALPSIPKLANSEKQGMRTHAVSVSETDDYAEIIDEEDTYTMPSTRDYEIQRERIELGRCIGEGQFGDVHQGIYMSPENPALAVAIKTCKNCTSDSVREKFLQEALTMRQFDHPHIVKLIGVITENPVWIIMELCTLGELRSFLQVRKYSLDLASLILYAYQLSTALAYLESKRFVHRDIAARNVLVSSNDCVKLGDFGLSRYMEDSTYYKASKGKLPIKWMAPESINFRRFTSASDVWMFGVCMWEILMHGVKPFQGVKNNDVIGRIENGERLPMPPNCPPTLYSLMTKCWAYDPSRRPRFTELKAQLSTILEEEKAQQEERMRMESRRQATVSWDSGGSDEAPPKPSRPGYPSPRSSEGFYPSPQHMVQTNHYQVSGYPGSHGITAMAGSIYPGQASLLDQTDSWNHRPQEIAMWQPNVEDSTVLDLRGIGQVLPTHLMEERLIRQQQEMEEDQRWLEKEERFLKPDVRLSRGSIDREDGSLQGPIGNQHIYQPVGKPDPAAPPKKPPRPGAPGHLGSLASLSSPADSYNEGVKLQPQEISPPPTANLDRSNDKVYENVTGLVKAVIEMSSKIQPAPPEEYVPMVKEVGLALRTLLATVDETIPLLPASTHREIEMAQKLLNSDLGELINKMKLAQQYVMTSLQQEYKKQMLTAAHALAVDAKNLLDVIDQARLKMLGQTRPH

[4] = tested on: Fibrinogen (Alexa647-labelled); experiment: fibrinogen binders on compound microarrays, profiling panel, artefact control for SMM control-protein annotation, biochemical, small-molecule microarray, 635/667 nm fluorescence (AID 1131); conditions: fibrinogen-A647 binding fluorescence, higher = more signal;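 further: z-score merges 667 nm fluorescence with per-spot signal-to-noise over triplicate slides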
[5] = molecular target: Follistatin (Homo sapiens) (UniProt P19883); experiment: follistatin binders on small-molecule microarrays, primary screen, biochemical, small-molecule microarray, 635/667 nm fluorescence (AID 1132); conditions: FST binding, 635 nm fluorescence, higher = more signal
Sequence of Follistatin (Homo sapiens) (P19883 whole entry, looked up): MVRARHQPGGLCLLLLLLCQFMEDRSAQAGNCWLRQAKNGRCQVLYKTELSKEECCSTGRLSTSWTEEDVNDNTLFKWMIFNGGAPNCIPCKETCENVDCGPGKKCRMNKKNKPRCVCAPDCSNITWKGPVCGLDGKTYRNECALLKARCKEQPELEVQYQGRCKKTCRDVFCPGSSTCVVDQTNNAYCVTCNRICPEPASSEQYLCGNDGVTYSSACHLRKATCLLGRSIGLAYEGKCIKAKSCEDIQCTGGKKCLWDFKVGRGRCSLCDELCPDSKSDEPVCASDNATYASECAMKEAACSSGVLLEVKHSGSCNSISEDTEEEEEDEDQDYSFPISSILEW

[6] = molecular target: Fibroblast growth factor 2 (Homo sapiens) (UniProt P09038); experiment: FGF2 binders on small-molecule microarrays, primary screen, biochemical, small-molecule microarray, 635/667 nm fluorescence (AID 1133); conditions: small-molecule microarray binding, FGF2, fluorescence 635/667; higher = more signal
Sequence of Fibroblast growth factor 2 (Homo sapiens) (P09038 whole entry, looked up): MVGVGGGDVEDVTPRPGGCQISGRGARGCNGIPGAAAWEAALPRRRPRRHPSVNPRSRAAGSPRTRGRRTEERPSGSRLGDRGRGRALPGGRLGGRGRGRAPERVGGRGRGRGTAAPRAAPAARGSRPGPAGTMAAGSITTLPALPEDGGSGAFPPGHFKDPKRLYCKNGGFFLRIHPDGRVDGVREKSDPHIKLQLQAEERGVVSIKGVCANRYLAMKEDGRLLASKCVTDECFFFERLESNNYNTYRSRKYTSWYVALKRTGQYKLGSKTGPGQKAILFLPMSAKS

[7] = mitochondrial membrane potential change in A549 cells, profiling panel, cell-based, JC-1 fluorescence, basal, 24 h, 100 nL (AID 1138); conditions: higher = more signal;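 further: A549 lung adenocarcinoma cells under basal conditions with no added stimulus; test concentration not given here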
Lefty1 = Lefty1 binders on small-molecule microarrays, primary screen, biochemical, small-molecule microarray, 635/667 nm fluorescence (AID 1139); conditions: small-molecule microarray binding, fluorescence 635/667; higher = more signal
[8] = tested on: wheat germ agglutinin (Triticum aestivum), Alexa647-labelled; experiment: wheat germ agglutinin binders on compound microarrays, profiling panel, artefact control for SMM control-protein annotation, biochemical, small-molecule microarray, 635/667 nm fluorescence (AID 1140); conditions: WGA-A647 binding, 635 nm fluorescence, higher = more signal;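 further: score merges 667 nm feature emission with signal to noise over triplicate slides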
[9] = molecular target: Luciferin 4-monooxygenase (Photinus pyralis) (UniProt P08659); experiment: firefly luciferase enzyme inhibitors, primary screen, biochemical, luminescence, purified enzyme, 2006 set (AID 1141); conditions: SteadyGlo luminescence, 30 min, higher = more signal, called active from +8 up or from −8 down;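 further: cell-free assay with purified firefly luciferase at 100 ng per well in PBS; test concentration not given here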
Sequence of Luciferin 4-monooxygenase (Photinus pyralis) (P08659 whole entry, looked up): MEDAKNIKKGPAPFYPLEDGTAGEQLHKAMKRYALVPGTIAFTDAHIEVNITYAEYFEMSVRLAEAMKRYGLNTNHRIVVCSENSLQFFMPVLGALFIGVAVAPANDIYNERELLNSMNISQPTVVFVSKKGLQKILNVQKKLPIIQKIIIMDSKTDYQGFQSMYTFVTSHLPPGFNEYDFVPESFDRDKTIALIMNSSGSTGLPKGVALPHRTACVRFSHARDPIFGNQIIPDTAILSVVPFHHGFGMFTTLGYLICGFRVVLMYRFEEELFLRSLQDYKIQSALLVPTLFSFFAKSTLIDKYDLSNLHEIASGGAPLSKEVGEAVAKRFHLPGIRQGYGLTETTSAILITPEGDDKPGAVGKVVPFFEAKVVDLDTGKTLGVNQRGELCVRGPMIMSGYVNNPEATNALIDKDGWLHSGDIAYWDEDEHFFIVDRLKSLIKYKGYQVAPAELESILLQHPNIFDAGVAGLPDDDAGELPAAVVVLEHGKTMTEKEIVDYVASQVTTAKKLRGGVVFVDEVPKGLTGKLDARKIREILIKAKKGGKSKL

[10] = tested on: Wnt5a (protein binding on small-molecule microarray); experiment: Wnt5a binders on small-molecule microarray, primary screen, biophysical, 635/667 nm fluorescence (AID 1142); conditions: 635 nm fluorescence, higher = more signal;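 further: fluorescence read at 667 nm with signal to noise per printed feature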
[11] = cell viability in Huh7 cells, primary screen, cytotoxicity control for HCV replication inhibitor project, CellTiter-Glo luminescence, basal, 48 h (AID 1143); conditions: Huh7 HCV replicon, higher = more signal, called active from +8 up or from −8 down;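 further: Huh7 hepatoma cells carrying a hepatitis C replication reporter with no stimulus; test concentration not given here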
[12] = P. aeruginosa biofilm formation inhibitors, primary screen, PAO1 strain, BacTiter-Glo luminescence, LB-PBS (AID 1144); conditions: 12 h, higher = more signal
[13] = CREB reporter modulators without forskolin, primary screen, cell-based, PC12, CRE-LacZ reporter, unstimulated (AID 1145); conditions: no forskolin, luminescence, 4.5 h, higher = more signal, called active from +8 up or from −8 down
[14] = CREB reporter modulators under forskolin, primary screen, cell-based, PC12, CRE-LacZ reporter, forskolin-stimulated (AID 1146); conditions: luminescence, 4.5 h, higher = more signal, called active from +8 up or from −8 down;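 further: PC12 cells with 6xCRE LacZ reporter stimulated by forskolin 10 µM; beta-galactosidase reporter signal reflecting CREB driven transcription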
[15] = molecular target: Streptavidin (Streptomyces avidinii) (UniProt P22629); experiment: streptavidin binders on small-molecule microarray, primary screen, artefact control for SMM compound annotation, biophysical, 635/667 nm fluorescence (AID 1147); conditions: streptavidin binding, higher = more signal;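 further: signal reflects streptavidin binding to arrayed compounds as a control protein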
Sequence of Streptavidin (Streptomyces avidinii) (P22629 whole entry, looked up): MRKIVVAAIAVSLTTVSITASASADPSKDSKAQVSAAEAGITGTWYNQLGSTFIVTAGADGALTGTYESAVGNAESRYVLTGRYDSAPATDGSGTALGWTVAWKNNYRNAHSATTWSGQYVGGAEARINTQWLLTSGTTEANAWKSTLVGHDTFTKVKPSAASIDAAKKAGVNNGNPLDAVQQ

[16] = small-molecule binders of probe aInhba, primary screen, biochemical, small-molecule microarray, 635/667 nm fluorescence (AID 1148); conditions: higher = more signal;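 further: score merges 667nm spot fluorescence with signal-to-noise for antibody binding to printed compounds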
Torsin-1A (Homo sapiens) [17] = molecular target: Torsin-1A (Homo sapiens) (UniProt O14656); experiment: torsin A binders from cell lysate, primary screen, small-molecule microarray, wild-type, 635/667 nm (AID 1149); conditions: COS7 hTOR1A-WT lysate, 635 nm fluorescence, higher = more signal
Sequence of Torsin-1A (Homo sapiens) (O14656 whole entry, looked up): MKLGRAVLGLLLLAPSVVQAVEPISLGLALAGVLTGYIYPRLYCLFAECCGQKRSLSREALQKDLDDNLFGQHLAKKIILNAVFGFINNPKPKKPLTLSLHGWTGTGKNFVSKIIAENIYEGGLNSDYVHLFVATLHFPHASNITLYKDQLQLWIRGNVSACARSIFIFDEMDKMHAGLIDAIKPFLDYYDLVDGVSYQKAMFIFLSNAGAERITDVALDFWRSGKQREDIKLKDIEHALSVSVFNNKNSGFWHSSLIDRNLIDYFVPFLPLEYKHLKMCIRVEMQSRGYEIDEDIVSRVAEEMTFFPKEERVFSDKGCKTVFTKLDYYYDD

Torsin-1A (Homo sapiens) [18] = molecular target: Torsin-1A (Homo sapiens) (UniProt O14656); experiment: small-molecule binders of mutant TOR1A in lysate, primary screen, cell lysate, small-molecule microarray, COS7 lysate, 635/667 nm fluorescence (AID 1150); conditions: COS7 hTOR1A mutant lysate, 635 nm fluorescence, higher = more signal;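 further: score pools 667 nm emission and signal to noise measuring lysate protein binding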
[19] = tested on: Sonic hedgehog protein (Shh); experiment: small-molecule binders of Shh protein, primary screen, biochemical, small-molecule microarray, 635/667 nm fluorescence (AID 1151); conditions: small-molecule microarray binding, 635 nm fluorescence; higher = more signal;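 further: Shh protein binding to compounds spotted on small-molecule microarray slides; score combines spot fluorescence intensity with signal-to-noise across triplicate slides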

Row | Structure (SMILES) | composite z-score [1] | composite z-score [2] | composite z-score [3] | composite z-score [4] | composite z-score [5] | composite z-score [6] | z-score [7] | composite z-score (Lefty1) | composite z-score [8] | z-score [9] | composite z-score [10] | z-score [11] | z-score [12] | z-score [13] | z-score [14] | composite z-score [15] | composite z-score [16] | composite z-score (Torsin-1A (Homo sapiens) [17]) | composite z-score (Torsin-1A (Homo sapiens) [18]) | composite z-score [19]
1 | CC(C)NC(=O)[C@@]1(C)c2ccccc2C(=O)N(Cc2cc(F)cc(C(F)(F)F)c2)[C@H]1c1ccc(CO)cc1 | 0.886 | 0.982 | 0.0792 | 0.335 | 0.677 | 1.67 | -0.483 | 0.0338 | 0.512 | 0.433 (inactive) | 0.646 | -0.527 (inactive) | -0.699 (inactive) | 0.648 (inactive) | -0.237 (inactive) | 0.0926 | 0.2 | 0.411 | 0.916 | 0.903
2 | CC(=O)OC[C@H]1O[C@H](CCON=C[C@@H](C)[C@H](OCc2ccccc2)C(C)C)C=C[C@@H]1OC(C)=O | -0.508 | 0.193 | -0.101 | 0.797 | 0.319 | 0.274 | -0.808 | 0.325 | 0.156 | 1.26 (inactive) | -0.0629 | -0.305 (inactive) | 0.0966 (inactive) | 1.16 (inactive) | 0.598 (inactive) | 0.133 | -0.199 | 0.658 | 0.284 | 0.372
3 | CC(C)C[C@@H]1NC(=O)[C@H]2C[C@@H](C(=O)O)[C@@H](c3ccc(O)cc3)N2C1=O | 3.44 | -0.526 | -0.199 | -0.0448 | 1.34 | 0.85 | -0.986 | 0.874 | 0.242 | -1.2 (inactive) | 0.0112 | -0.354 (inactive) | -0.1 (inactive) | 0.281 (inactive) | -0.627 (inactive) | 0.0925 | -0.0521 | 0.884 | 0.285 | 1.67
4 | CC(CCN1CCc2nc(-c3ccccc3)c(-c3ccccc3)cc2C1)=NO[C@@H](C)c1cn([C@H](CO)Cc2ccccc2)nn1 | -0.0253 | 0.219 | 0.0807 | 0.929 | 0.408 | 0.453 | 1.22 | 0.342 | 0.706 | -1.77 (inactive) | -0.107 | -0.802 (inactive) | -0.414 (inactive) | 0.573 (inactive) | -0.795 (inactive) | 0.52 | 0.0131 | 1.62 | 0.482 | 1.25
5 | C[C@@H]1C=CCC(=O)OC[C@H](C)C(=O)N[C@@H](C)C(=O)OC1 | -0.181 | -0.479 | 1.32 | -0.096 | 0.302 | 1.09 | -0.944 | 0.921 | -0.323 | 1.04 (inactive) | 0.268 | -0.568 (inactive) | -0.298 (inactive) | -0.887 (inactive) | -0.24 (inactive) | 0.34 | -0.0044 | 1.51 | 0.527 | 1.3
6 | O=C1C[C@@H](O)[C@@H](O)[C@@H]2[C@@H]3C(=O)N(Cc4ccc5c(c4)OCO5)C(=O)[C@@H]3CC[C@@H]12 | -0.0619 | 0.459 | 0.0309 | 0.197 | 0.499 | 0.507 | 0.481 | 0.549 | -0.107 | -0.786 (inactive) | 0.0765 | 0.136 (inactive) | 0.00816 (inactive) | -0.116 (inactive) | 0.0785 (inactive) | -0.282 | -0.149 | 0.622 | 0.407 | 0.698
7 | COc1ccc(O[C@H]2C=C[C@@H](c3ccccc3)O[C@@H]2COC(=O)N2CCCCC2)cc1 | -0.475 | -1.23 | -0.073 | -0.528 | 0.12 | 0.571 | -0.433 | 0.225 | -0.249 | 0.711 (inactive) | -0.19 | -0.259 (inactive) | 0.615 (inactive) | 0.929 (inactive) | 0.197 (inactive) | -0.221 | -0.108 | 0.205 | 0.125 | 0.147
8 | CC(C)=NOCc1cccc(-c2cc(-c3ccccc3)no2)c1 | 0.545 | 0.974 | 0.882 | 0.464 | 0.973 | 0.727 | 0.732 | 0.92 | 0.848 | -0.158 (inactive) | 0.118 | 0.525 (inactive) | -0.14 (inactive) | -0.437 (inactive) | 0.345 (inactive) | 0.468 | 0.106 | 0.533 | 0.247 | 0.826
9 | O=C1[C@H]2[C@H]3[C@H](O)[C@H](O)CC(=NO[C@@H]4O[C@H](CO)[C@@H](O)[C@H](O)[C@H]4O)[C@@H]3CC[C@H]2C(=O)N1c1ccc(F)cc1F | 0.537 | 0.534 | -0.33 | 0.273 | 0.438 | 0.209 | 0.242 | 0.386 | 0.0553 | 0.523 (inactive) | 0.166 | 0.115 (inactive) | 0.593 (inactive) | 0.0711 (inactive) | 0.767 (inactive) | 0.38 | -0.0719 | 0.851 | 1.1 | 0.51
10 | COCCCNC(=O)[C@@]1(C)c2ccccc2C(=O)N(Cc2ccc(OC(F)(F)F)cc2)[C@H]1c1ccc(CO)cc1 | -0.95 | -1.52 | -0.253 | -1.75 | -0.0328 | -0.553 | 0.332 | -1.02 | -1.18 | -0.159 (inactive) | -0.0685 | -1.27 (inactive) | -0.27 (inactive) | 0.585 (inactive) | -0.0912 (inactive) | -0.773 | 0.185 | 0.13 | -0.17 | -0.32
